Consider ten molecules from ChEMBL document CHEMBL3988442, “University of Dundee, Small-Polar-MMV Screening Library” (2021).

What all share (parameters): scale not given: direction of the effect not stated beside the values
The target of test [1] is Protein translocase subunit SecA (Escherichia coli (strain K12)) (UniProt P10408). Put plainly: Assay to Identify E. coli SecA ATPase Inhibitors. Conditions: 30 µM. It counts as functional.
The target of test [2] is T1, Ubiquitin-activating enzyme e1, putative (Leishmania donovani (strain BPK282A1)) (UniProt E9BSI1).
T1 sequence (whole entry): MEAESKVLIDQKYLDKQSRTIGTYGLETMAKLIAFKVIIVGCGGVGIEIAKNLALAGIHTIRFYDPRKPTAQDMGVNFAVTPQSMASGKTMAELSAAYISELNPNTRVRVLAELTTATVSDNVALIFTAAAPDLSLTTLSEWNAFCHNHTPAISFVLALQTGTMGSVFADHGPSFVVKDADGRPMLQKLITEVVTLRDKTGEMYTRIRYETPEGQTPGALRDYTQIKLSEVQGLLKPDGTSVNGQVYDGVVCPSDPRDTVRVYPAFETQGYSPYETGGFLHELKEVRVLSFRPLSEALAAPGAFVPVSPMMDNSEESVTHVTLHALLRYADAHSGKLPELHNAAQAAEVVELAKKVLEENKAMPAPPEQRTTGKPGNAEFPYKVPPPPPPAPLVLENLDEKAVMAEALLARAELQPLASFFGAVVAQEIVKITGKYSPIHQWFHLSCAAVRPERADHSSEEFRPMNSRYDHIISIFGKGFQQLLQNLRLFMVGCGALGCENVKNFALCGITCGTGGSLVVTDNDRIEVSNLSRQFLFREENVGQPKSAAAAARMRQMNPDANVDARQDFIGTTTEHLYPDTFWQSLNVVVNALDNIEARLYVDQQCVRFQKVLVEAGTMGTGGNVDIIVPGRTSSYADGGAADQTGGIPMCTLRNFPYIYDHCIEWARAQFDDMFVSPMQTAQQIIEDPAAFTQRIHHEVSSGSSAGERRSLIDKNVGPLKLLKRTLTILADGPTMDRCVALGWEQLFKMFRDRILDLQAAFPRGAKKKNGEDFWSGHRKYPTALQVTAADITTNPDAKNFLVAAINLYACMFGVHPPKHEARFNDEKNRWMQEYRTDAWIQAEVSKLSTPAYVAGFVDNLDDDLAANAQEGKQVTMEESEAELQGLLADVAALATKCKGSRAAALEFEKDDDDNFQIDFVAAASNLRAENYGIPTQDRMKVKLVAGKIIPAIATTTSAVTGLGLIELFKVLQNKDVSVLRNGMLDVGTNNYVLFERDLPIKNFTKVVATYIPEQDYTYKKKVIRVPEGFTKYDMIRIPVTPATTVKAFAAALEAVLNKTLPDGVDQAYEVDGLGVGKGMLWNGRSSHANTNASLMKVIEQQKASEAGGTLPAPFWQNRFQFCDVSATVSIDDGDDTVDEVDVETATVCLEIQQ
Kind of test: Leishmania donovani Ubiquitin Activating Enzyme (LdE1). It counts as functional. Conditions: 30 µM.

Test [3] deals with AMP-activated protein kinase, AMPK (Homo sapiens) (UniProt P54646+O43741+P54619+Q9UGJ0+Q9Y478+Q13131+Q9UGI9). Kind of test: AMP-dependent Kinase enzyme assay. An in vitro enzyme assay that detects ADP turnover that is directly proportional to AMPK activity. This uses naive AMPK that is activated during the assay with MK-8722. To be noted: 30 µM. It counts as functional.
Test [4] concerns the target Sialic acid-binding Ig-like lectin 9 (Homo sapiens) (UniProt Q9Y336). Kind of test: Hs-Siglec9 ALPHAscreen SOP 20170721. To be noted: 10 µM. On the technique in general: Alpha assays give light when donor and acceptor beads are brought close together.
For test [5], the system named is Trypanosoma cruzi. Kind of test: Trypanosoma cruzi phosphomannomutase and mannose-1-phosphate guanylyltransferase assay. Conditions: 10 µM. Type of test: functional.
For test [6], the target named is T2, Arginase-2, mitochondrial (Homo sapiens) (UniProt P78540).
T2 sequence (whole entry): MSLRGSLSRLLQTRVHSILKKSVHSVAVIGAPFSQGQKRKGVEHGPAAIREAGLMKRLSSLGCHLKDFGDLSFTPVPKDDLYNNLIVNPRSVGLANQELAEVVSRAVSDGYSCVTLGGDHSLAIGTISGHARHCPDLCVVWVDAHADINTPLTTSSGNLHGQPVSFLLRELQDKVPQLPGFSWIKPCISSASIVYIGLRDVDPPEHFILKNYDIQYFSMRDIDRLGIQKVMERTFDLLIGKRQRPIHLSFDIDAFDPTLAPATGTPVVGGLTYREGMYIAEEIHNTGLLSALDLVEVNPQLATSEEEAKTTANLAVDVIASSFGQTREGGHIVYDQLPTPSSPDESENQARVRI
Kind of test: in vitro enzyme assay to detect the production of urea directly proportional to the activity of Arginase II. Note: in the data most compounds retested in dose-response had high values. It counts as functional. To be noted: 33.3 µM.

Test [7] deals with T3, Proteasome subunit beta (Trypanosoma cruzi) (UniProt O96673).
T3 sequence (whole entry): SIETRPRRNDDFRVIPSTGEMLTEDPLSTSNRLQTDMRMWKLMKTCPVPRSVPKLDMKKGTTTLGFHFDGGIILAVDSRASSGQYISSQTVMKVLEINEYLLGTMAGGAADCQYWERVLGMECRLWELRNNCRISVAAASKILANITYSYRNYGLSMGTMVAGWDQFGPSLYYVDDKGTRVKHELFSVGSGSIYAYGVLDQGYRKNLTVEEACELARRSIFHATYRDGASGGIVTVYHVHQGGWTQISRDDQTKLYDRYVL
Kind of test: Trypanosoma cruzi proteasome chymotrypsin-like activity (TcProtChymo) assay. Note: in the data most compounds retested in dose-response had high values. Type of test: functional. To be noted: 9.37 µM.

Test [8] is filed under the species Homo sapiens. Put plainly: To identify inhibition of the IFN signalling (Jak-Stat) pathway via expression of an eGFP reporter gene under the control of an IFN-stimulated response element (ISRE) containing MxA promoter. Type of test: functional. Conditions: 30 µM.
In test [9] the target is T4, Tyrosyl-tRNA synthetase, putative (Trypanosoma cruzi (strain CL Brener)) (UniProt Q4DSP6).
T4 sequence (whole entry): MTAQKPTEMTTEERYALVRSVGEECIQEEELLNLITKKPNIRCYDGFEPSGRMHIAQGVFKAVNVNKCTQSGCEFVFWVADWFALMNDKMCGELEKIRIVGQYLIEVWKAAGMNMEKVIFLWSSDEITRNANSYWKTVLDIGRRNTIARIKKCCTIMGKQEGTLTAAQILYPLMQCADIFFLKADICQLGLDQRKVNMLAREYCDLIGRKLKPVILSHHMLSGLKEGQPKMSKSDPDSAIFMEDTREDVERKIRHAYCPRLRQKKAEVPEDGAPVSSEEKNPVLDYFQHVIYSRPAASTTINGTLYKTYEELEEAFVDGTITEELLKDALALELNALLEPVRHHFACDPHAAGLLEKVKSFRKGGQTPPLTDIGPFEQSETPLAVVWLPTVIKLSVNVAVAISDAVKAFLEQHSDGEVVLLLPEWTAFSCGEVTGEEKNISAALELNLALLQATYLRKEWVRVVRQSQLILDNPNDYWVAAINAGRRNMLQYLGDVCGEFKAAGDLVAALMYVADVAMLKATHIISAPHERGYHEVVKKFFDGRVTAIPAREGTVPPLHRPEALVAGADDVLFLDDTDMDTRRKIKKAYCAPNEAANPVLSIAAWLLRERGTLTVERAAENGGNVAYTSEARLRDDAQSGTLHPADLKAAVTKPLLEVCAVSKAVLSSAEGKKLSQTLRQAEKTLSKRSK
Put plainly: Trypanosoma cruzi tyrosyl tRNA synthetase (TcYRS) _High Tyrosine SOP. Note: in the data most compounds retested in dose-response had high values. It counts as functional. Conditions: 30 µM.

The target of test [10] is T4, Tyrosyl-tRNA synthetase, putative (Trypanosoma cruzi (strain CL Brener)). Kind of test: Trypanosoma cruzi tyrosyl tRNA synthetase (TcYRS) SOP. Type of test: functional. Conditions: 30 µM.
Test [11] concerns the target Chromo domain-containing protein 1 (Saccharomyces cerevisiae (strain ATCC 204508 / S288c) (Baker's yeast)) (UniProt P32657). Put plainly: ScCHD-1 Enzyme Inhibition Assay. Note: in the data most compounds retested in dose-response had high values. It counts as functional. Conditions: 30 µM.

For some assays here: Entries with a potency or affinity are not part of this list.

Sialic acid-binding Ig-like lectin 9 (Homo sapiens), sequence (Q9Y336 whole entry): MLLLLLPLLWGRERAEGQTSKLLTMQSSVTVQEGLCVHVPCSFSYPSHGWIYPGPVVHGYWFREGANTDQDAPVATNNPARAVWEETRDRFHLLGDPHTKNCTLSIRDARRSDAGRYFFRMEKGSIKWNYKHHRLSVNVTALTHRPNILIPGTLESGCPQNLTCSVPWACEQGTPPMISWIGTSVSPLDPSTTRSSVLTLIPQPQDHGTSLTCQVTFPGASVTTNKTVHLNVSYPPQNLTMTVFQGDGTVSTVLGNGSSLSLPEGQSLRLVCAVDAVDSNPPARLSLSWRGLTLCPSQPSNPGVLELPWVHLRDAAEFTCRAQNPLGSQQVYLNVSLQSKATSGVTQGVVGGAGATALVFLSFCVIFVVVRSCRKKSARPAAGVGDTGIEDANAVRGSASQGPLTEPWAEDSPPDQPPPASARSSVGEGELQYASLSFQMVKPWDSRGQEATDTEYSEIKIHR
Protein translocase subunit SecA (Escherichia coli (strain K12)), sequence (P10408 whole entry): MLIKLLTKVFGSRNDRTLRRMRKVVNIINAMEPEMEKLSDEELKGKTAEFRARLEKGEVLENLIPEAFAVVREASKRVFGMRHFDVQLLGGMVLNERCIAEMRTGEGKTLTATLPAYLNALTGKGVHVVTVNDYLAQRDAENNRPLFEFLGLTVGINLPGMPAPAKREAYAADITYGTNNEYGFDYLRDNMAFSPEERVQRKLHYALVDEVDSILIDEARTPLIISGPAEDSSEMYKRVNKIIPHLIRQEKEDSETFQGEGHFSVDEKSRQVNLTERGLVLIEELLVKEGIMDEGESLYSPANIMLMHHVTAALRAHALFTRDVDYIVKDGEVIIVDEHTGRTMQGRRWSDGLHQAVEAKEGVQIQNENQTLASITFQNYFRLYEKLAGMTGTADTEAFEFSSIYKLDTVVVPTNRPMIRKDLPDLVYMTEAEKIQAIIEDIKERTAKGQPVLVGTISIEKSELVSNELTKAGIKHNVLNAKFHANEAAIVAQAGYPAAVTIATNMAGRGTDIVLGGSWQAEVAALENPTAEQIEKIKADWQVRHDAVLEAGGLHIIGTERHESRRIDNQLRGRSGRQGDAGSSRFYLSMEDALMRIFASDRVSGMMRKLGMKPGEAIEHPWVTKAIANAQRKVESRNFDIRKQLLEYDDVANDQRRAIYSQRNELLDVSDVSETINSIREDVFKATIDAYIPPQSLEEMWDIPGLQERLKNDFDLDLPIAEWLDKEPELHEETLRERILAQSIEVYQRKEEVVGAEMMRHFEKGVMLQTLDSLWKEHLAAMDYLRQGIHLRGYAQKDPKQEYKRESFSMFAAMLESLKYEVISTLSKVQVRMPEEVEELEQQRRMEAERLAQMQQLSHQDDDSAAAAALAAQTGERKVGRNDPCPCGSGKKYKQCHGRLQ
Chromo domain-containing protein 1 (Saccharomyces cerevisiae (strain ATCC 204508 / S288c) (Baker's yeast)), sequence (P32657 whole entry, the tested form may be a part): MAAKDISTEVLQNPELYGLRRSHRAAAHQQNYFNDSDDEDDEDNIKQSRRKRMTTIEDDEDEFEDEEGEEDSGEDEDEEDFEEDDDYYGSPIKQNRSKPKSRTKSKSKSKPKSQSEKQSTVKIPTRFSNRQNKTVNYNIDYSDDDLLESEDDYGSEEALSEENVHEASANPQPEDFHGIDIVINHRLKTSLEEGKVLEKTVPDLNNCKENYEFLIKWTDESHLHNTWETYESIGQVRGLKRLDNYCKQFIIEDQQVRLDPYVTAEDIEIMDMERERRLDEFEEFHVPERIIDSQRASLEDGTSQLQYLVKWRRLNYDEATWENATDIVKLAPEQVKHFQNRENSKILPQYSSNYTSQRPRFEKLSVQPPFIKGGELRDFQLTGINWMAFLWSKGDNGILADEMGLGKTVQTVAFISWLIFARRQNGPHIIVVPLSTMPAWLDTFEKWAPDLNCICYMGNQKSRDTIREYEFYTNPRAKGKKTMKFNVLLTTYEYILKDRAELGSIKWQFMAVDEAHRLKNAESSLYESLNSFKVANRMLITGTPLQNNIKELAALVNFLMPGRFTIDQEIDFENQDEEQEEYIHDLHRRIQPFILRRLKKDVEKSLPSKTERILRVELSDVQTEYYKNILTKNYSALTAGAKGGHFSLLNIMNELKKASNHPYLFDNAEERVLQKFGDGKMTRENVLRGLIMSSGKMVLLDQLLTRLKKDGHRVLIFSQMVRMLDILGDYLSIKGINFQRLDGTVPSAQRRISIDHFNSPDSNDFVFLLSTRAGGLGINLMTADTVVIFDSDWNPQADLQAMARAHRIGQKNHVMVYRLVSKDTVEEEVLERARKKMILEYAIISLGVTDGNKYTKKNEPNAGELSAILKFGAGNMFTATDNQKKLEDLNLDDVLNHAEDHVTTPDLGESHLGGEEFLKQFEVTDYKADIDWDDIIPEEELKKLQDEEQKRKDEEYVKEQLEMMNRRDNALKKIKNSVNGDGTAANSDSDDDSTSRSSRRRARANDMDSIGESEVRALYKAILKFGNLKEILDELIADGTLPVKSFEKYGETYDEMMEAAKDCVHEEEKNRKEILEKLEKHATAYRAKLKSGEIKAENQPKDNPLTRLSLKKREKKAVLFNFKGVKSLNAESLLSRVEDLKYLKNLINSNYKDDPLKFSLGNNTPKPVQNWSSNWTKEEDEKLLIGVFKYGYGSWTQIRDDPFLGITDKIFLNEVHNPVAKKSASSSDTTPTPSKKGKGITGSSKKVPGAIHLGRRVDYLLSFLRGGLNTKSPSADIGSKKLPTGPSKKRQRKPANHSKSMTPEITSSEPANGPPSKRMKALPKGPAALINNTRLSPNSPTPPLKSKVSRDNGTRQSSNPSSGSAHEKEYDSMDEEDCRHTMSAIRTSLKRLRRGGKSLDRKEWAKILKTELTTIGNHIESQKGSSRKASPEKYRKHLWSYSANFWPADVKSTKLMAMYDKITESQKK

Consider `Cc1ccc(-c2cc(N)c(=O)n(CC(=O)NCC3CC3)n2)s1`, for which the Percent Effect in [1] is -3.74%; in test [2] it was 6.76%; in test [3], 19.9%; in test [4] it was 2.48%; in test [5], -0.395%; in test [6], -5.8%. The Percent Effect in [7] was 9.2%; in test [8], 11.4%; in test [9] it was 1.07%; in [10], 9.09%; in test [11] it was -14.1%.

In the case of `CCN1CCN(C(=O)c2cc(C(=O)OC)nn2-c2ccccc2)CC1`, the Percent Effect in test [1] is -1.39%; in test [2], 18.4%; in [3] it was 3.57%; in test [4], -5.6%; in [5] it was -5.26%; in [6] it was 11.5%. Besides, the Percent Effect in [7] was 15.2%; in test [8], 20.6%; in test [9] it was 7.35%; in test [10] it was 7.32%; in [11] it was -8.31%.

Regarding `O=c1n(CCSCc2ccccc2F)nc2ccccn12`, the Percent Effect is -4.09% in [1]; 7.79% in test [2]; 0.704% in test [3]; -1.41% in [4]; 7.15% in [5]; 4% in test [6]. Moreover, the Percent Effect is 1.7% in test [7]; 16.8% in [8]; 0.952% in test [9]; 11.8% in [10]; -29.5% in test [11].

`Cc1noc(C(C)N2CCN(CCCN3CCCC3=O)CC2)n1` (stereo not given): the Percent Effect in test [1] is -1.22%; in test [2], 21.6%; in [3] it was 32.3%; in [4] it was 1.61%; in test [5], 1.23%; in [6], -8.02%. Moreover, the Percent Effect was 19.5% in test [7]; 9.12% in test [8]; 7.39% in test [9]; 23.5% in test [10]; -15.8% in test [11].

On to `Cc1ccc(CNC(=O)Cn2ncc3c2c(C)nn3C)cc1`, for which the Percent Effect in test [1] is 0.175%; in [2], 4%; in test [3], 4.44%; in test [4], 1.31%; in test [5] it was -6.68%; in [6], -16.4%. Further, the Percent Effect in test [7] was 10.2%; in test [8] it was 6.77%; in test [9], 3.17%; in test [10], 7.69%; in test [11], -8.77%.

In the case of `c1ccc(-c2nccc(CNCC3CCCN3c3cccnn3)n2)cc1` (stereo not given), the Percent Effect in test [1] was -3.71%; in [2] it was -18.4%; in test [3] it was 3.25%; in test [4] it was -4.68%; in [5], -0.94%; in test [6], 0.383%. The Percent Effect in test [7] is -0.501%; in test [8] it was 20.1%; in [9], 6.37%; in [10] it was -2.44%; in [11], 11.3%.

`Cc1nc(C)n(CC2CCCCN2CCCS(=O)(=O)N(C)C)n1` (stereo not given): the Percent Effect was 4.38% in test [1]; 16.2% in [2]; -12.4% in test [3]; 5.89% in test [4]; 2.7% in test [5]; 3.33% in test [6]. Moreover, the Percent Effect in [7] was 11.9%; in test [8], 4.05%; in test [9] it was 4.76%; in test [10] it was 7.32%; in test [11] it was -0.511%.

Regarding `CCc1c(C)nc2n(c1=O)CC(C(=O)Nc1ccccc1F)CS2` (stereo not given), the Percent Effect was -5.58% in [1]; 18.2% in test [2]; -0.318% in [3]; 8.95% in [4]; 0.888% in test [5]; -1.94% in [6]. Also, the Percent Effect is 7.83% in test [7]; 9.05% in test [8]; 6.35% in [9]; 16.7% in test [10]; -4.84% in test [11].

Regarding `CCOc1ccc(NC(=O)c2cnc(N3CCCC3)nc2C)cc1`, the Percent Effect is -4.12% in test [1]; 5.2% in test [2]; -3.01% in test [3]; -0.674% in test [4]; 1.48% in [5]; 3.23% in [6]. Also, the Percent Effect was 5.22% in test [7]; 11.8% in test [8]; 4.23% in [9]; 16.7% in test [10]; -8.66% in [11].

For `CSCCNC(=O)c1ccc(OC2CCN(CC(C)(C)C)CC2)c(Cl)c1`, the Percent Effect in test [1] was -3.94%; in test [2], 8.11%; in [3] it was -0.678%; in test [4], 31.3%; in test [5], 7.53%; in test [6], 0.248%. Moreover, the Percent Effect is 7.47% in test [7]; -3.54% in [8]; 2.15% in test [9]; 8.64% in test [10]; -9.27% in [11].
